What all share (test): DAPPL (digital affinity profiling via proximity ligation, sequencing); 10 mM Tris-HCl pH 7.5, 50 mM NaCl, 1 mM DTT, 4% glycerol, room temperature, 30 min; GST-TFs on glutathione beads, 16-mer random dsDNA library, 0.1% formaldehyde crosslink after washing; high values mean tight binding
Conditions in all cases: protein: recombinant; tags: N-terminal GST; dsDNA, one strand shown

In experiment [1] the target is T1, ERF (Homo sapiens, UniProt P50548 1-548).
T1 sequence: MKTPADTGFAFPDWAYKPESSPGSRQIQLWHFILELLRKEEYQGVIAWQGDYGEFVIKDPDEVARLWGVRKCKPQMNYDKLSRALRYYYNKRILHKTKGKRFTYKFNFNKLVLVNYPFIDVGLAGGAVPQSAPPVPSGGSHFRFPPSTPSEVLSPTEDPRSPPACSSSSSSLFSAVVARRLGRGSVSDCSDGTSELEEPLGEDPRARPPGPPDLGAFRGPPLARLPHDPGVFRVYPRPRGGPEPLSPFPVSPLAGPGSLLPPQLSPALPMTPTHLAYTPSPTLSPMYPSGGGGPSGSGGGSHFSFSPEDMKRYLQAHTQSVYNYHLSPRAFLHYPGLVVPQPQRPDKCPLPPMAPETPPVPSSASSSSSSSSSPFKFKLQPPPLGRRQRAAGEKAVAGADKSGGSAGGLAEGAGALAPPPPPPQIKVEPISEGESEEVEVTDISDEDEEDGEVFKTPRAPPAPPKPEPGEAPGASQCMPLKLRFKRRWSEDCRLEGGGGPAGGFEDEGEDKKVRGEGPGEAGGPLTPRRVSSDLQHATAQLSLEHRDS
A digest of the protocol:
(§1)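 Human transcription factors carrying a GST fusion were produced in yeast, bound to glutathione beads, tagged with DNA barcodes and pooled together with a tag-only sample. Each pool was held with 200 nmole of a random double-stranded 16-mer DNA library in Tris/NaCl/DTT/glycerol buffer for 30 min at room temperature, then washed, crosslinked in 0.1% formaldehyde, proximity-ligated with BsaI/T4 ligase (1 h, 37 °C), PCR-amplified and sequenced on an Illumina NextSeq500. Binding signal is the read frequency of each hexamer for a given factor divided by its frequency in the tag-only sample.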

Experiment [2] addresses T2, ETV3L (Homo sapiens, UniProt Q6ZN32 1-361).
T2 sequence: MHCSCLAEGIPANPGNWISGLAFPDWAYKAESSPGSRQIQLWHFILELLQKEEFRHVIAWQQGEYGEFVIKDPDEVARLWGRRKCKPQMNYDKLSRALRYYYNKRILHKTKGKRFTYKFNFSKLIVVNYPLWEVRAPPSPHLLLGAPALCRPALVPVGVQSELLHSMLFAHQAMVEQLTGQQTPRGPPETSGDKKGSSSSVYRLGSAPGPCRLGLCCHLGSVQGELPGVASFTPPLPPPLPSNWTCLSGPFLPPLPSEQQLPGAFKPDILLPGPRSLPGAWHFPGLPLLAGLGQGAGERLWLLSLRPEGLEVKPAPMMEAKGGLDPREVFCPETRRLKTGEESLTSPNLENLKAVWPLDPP
A digest of the protocol:
as §1

For experiment [3], the target named is T3, ETS2 (Homo sapiens, UniProt P15036 1-469).
T3 sequence: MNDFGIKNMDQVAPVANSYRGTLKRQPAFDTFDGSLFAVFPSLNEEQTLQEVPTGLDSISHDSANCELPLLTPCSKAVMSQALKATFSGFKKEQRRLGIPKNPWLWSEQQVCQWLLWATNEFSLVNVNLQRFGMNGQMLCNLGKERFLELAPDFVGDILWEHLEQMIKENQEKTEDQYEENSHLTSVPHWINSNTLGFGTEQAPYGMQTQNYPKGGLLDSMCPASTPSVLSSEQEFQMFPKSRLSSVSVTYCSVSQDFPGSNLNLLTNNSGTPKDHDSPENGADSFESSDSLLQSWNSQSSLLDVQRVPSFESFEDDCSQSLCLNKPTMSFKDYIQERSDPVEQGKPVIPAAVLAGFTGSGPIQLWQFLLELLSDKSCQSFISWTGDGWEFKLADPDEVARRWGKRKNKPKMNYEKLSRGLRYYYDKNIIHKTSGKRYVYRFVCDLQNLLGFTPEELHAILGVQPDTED
A digest of the protocol: as §1

Experiment [4] addresses T4, SPDEF (Homo sapiens, UniProt O95238 1-335).
T4 sequence: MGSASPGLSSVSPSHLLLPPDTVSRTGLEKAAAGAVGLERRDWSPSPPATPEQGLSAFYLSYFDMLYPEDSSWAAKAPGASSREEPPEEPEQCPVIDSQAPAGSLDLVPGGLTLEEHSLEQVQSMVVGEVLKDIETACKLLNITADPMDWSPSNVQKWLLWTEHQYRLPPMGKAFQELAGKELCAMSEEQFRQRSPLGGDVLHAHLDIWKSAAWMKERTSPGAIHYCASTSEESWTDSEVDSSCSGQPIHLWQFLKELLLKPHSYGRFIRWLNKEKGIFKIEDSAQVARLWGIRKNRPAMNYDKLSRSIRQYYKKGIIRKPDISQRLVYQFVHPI
A digest of the protocol:
as §1

Experiment [5] addresses T5, ETV7 (Homo sapiens, UniProt Q9Y603 1-341).
T5 sequence: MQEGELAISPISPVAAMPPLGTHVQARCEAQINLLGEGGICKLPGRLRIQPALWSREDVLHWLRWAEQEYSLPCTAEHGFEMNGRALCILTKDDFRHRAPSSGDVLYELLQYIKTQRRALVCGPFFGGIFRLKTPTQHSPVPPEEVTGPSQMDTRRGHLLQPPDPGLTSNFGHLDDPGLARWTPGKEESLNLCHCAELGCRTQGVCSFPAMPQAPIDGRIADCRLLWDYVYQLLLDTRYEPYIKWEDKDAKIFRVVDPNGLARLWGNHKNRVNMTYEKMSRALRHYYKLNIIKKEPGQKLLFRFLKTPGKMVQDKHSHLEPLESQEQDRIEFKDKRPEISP
A digest of the protocol:
as §1

For experiment [6], the target named is T6, ELF5 (Homo sapiens, UniProt Q9UKW6-2 1-255).
T6 sequence: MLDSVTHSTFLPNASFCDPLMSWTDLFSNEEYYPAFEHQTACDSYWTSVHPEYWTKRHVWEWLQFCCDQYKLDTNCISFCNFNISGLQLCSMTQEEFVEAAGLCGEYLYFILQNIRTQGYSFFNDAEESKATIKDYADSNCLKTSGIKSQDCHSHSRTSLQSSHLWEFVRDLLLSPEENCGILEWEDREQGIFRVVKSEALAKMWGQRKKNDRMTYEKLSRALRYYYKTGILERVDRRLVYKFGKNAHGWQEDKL
A digest of the protocol: as §1

Experiment [7] addresses T7, ETV3 (Homo sapiens, UniProt P41162-2 1-143).
T7 sequence: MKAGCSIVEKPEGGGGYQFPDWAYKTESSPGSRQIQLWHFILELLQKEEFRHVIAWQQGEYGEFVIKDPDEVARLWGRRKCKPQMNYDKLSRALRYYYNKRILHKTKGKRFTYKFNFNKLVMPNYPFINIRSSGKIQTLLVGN
A digest of the protocol:
as §1

Experiment [8] addresses ETV6 (Homo sapiens, UniProt P41212 1-452). A digest of the protocol:
as §1

Sequence of ETV6 (P41212 whole entry): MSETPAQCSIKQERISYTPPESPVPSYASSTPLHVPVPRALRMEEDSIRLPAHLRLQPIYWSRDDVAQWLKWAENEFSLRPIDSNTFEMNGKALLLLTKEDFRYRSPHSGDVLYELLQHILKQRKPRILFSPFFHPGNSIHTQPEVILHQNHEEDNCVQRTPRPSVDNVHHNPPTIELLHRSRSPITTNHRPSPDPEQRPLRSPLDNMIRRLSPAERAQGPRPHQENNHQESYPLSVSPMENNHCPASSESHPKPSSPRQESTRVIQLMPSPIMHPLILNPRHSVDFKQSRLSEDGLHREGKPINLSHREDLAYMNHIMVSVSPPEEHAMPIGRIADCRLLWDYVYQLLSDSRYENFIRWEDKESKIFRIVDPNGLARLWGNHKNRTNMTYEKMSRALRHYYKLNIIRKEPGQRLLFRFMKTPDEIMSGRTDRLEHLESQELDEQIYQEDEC

CTTAGT: the binding signal in experiment [1] was 1.29 fold enrichment (6-mer frequency, TF over GST control); in experiment [2], 1.18 fold enrichment (6-mer frequency, TF over GST control); in experiment [3], 1.15 fold enrichment (6-mer frequency, TF over GST control); in experiment [4], 1.2 fold enrichment (6-mer frequency, TF over GST control); in experiment [5] it was 1.07 fold enrichment (6-mer frequency, TF over GST control); in experiment [6] it was 1.13 fold enrichment (6-mer frequency, TF over GST control). Moreover, the binding signal in experiment [7] was 1.31 fold enrichment (6-mer frequency, TF over GST control); in experiment [8] it was 1.24 fold enrichment (6-mer frequency, TF over GST control).

Consider TATCAC, for which the binding signal in experiment [1] was 1.19 fold enrichment (6-mer frequency, TF over GST control); in experiment [2], 1.23 fold enrichment (6-mer frequency, TF over GST control); in experiment [3], 1.2 fold enrichment (6-mer frequency, TF over GST control); in experiment [4], 1.25 fold enrichment (6-mer frequency, TF over GST control); in experiment [5], 1.14 fold enrichment (6-mer frequency, TF over GST control); in experiment [6] it was 1.14 fold enrichment (6-mer frequency, TF over GST control). For the same sequence, the binding signal in experiment [7] was 1.19 fold enrichment (6-mer frequency, TF over GST control); in experiment [8] it was 1.25 fold enrichment (6-mer frequency, TF over GST control).

Turning to GAATGT, the binding signal in experiment [1] is 1.04 fold enrichment (6-mer frequency, TF over GST control); in experiment [2], 1.1 fold enrichment (6-mer frequency, TF over GST control); in experiment [3] it was 1.06 fold enrichment (6-mer frequency, TF over GST control); in experiment [4], 1.16 fold enrichment (6-mer frequency, TF over GST control); in experiment [5], 1.13 fold enrichment (6-mer frequency, TF over GST control); in experiment [6] it was 1.08 fold enrichment (6-mer frequency, TF over GST control). The binding signal in experiment [7] was 1.12 fold enrichment (6-mer frequency, TF over GST control); in experiment [8] it was 1.03 fold enrichment (6-mer frequency, TF over GST control).

For CATATT, the binding signal in experiment [1] is 1.32 fold enrichment (6-mer frequency, TF over GST control); in experiment [2], 1.29 fold enrichment (6-mer frequency, TF over GST control); in experiment [3], 1.22 fold enrichment (6-mer frequency, TF over GST control); in experiment [4], 1.24 fold enrichment (6-mer frequency, TF over GST control); in experiment [5], 1.19 fold enrichment (6-mer frequency, TF over GST control); in experiment [6], 1.23 fold enrichment (6-mer frequency, TF over GST control). In addition, the binding signal in experiment [7] is 1.24 fold enrichment (6-mer frequency, TF over GST control); in experiment [8], 1.25 fold enrichment (6-mer frequency, TF over GST control).

As for CTTATC, the binding signal in experiment [1] is 1.12 fold enrichment (6-mer frequency, TF over GST control); in experiment [2], 1.22 fold enrichment (6-mer frequency, TF over GST control); in experiment [3] it was 1.12 fold enrichment (6-mer frequency, TF over GST control); in experiment [4] it was 1.23 fold enrichment (6-mer frequency, TF over GST control); in experiment [5] it was 1.1 fold enrichment (6-mer frequency, TF over GST control); in experiment [6], 1.17 fold enrichment (6-mer frequency, TF over GST control). Also, the binding signal in experiment [7] is 1.15 fold enrichment (6-mer frequency, TF over GST control); in experiment [8], 1.1 fold enrichment (6-mer frequency, TF over GST control).

TACATA: the binding signal in experiment [1] was 1.33 fold enrichment (6-mer frequency, TF over GST control); in experiment [2] it was 1.1 fold enrichment (6-mer frequency, TF over GST control); in experiment [3], 1.27 fold enrichment (6-mer frequency, TF over GST control); in experiment [4] it was 1.2 fold enrichment (6-mer frequency, TF over GST control); in experiment [5], 1.31 fold enrichment (6-mer frequency, TF over GST control); in experiment [6], 1.16 fold enrichment (6-mer frequency, TF over GST control). In addition, the binding signal is 1.21 fold enrichment (6-mer frequency, TF over GST control) in experiment [7] and 1.21 fold enrichment (6-mer frequency, TF over GST control) in experiment [8].

With TCAAAA, the binding signal is 1.12 fold enrichment (6-mer frequency, TF over GST control) in experiment [1]; 1.18 fold enrichment (6-mer frequency, TF over GST control) in experiment [2]; 1.15 fold enrichment (6-mer frequency, TF over GST control) in experiment [3]; 1.06 fold enrichment (6-mer frequency, TF over GST control) in experiment [4]; 1.22 fold enrichment (6-mer frequency, TF over GST control) in experiment [5]; 1.11 fold enrichment (6-mer frequency, TF over GST control) in experiment [6]. For the same sequence, the binding signal was 1.15 fold enrichment (6-mer frequency, TF over GST control) in experiment [7] and 1.24 fold enrichment (6-mer frequency, TF over GST control) in experiment [8].

The values above are taken from article PMC7862700, “An all-to-all approach to the identification of sequence-specific readers for epigenetic DNA modifications on cytosine”.
